Results filed as inconclusive are left out. Active and inactive are the calls of the source. Unless noted, calls follow the shape of the full dose curve.
What was measured:
[1] = biological target: Androgen receptor (Homo sapiens) (UniProt P10275); experiment: qHTS assay for small molecule agonists of androgen receptor signaling (AID 588515; active = well fitted curve in the direction sought with a large enough effect in the signal ratio, with a control signal flat; the % refers to the signal ratio; also: % is scaled to controls: 0 for no effect and ±100 for the full control effect); settings: AR-UAS-bla HEK293, beta-lactamase ratio, agonist 16 h; stronger effect = higher value
How it was run: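 Stimulation of an AR-responsive β-lactamase reporter in GripTite HEK293 cells was measured after 16 h compound exposure at 37 °C, via CCF4 fluorescence after 2 h RT. EC50 from Hill fits, normalized to R1881 at 30 nM.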

[2] = biological target: Bile acid receptor (Homo sapiens) (UniProt Q96RI1); experiment: qHTS assay for small molecule antagonists of farnesoid X receptor signaling (AID 588526); settings: HEK293T FXR-UAS-bla, beta-lactamase ratio, antagonist mode; series mostly up to 76.7 µM; also: % is scaled to controls: 0 for no effect and ±100 for the full control effect
How it was run: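 Beta-lactamase reporter antagonist mode: HEK293T FXR-UAS-bla cells, titrated compound, CDCA stimulation, 16 h 37 C, CCF4 dye 2 h RT. Data normalized to CDCA 50 uM and DMSO; Hill-fit IC50.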

[3] = biological target: Bile acid receptor (Homo sapiens) (UniProt Q96RI1); experiment: qHTS assay for small molecule agonists of farnesoid X receptor signaling (AID 588527); settings: HEK293T FXR-UAS-bla, beta-lactamase ratio, 16 h; activation: stronger effect = higher value;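 also: 0% = vehicle basal and 100% = reference agonist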
How it was run: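 Read-out: beta-lactamase reporter fluorescence with CCF4 substrate in GeneBLAzer FXR-UAS-bla HEK293T cells, after 16 h compound exposure at 37 C. Response scaled between DMSO basal (0%) and chenodeoxycholic acid at 100 uM (100%).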

[4] = biological target: Glucocorticoid receptor (Homo sapiens) (UniProt P04150); experiment: qHTS assay for small molecule agonists of glucocorticoid receptor signaling (AID 588532; active = well fitted curve in the direction sought with a large enough effect in the signal ratio, with a control signal flat; the % refers to the signal ratio;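 also: 100% = dexamethasone at 0.1 µM and 0% = DMSO only wells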); settings: HeLa MMTV-bla, beta-lactamase ratio, agonist, 18 h; activation: stronger effect = higher value, percent of dexamethasone control, DMSO zero
How it was run: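 Quantitative HTS using CellSensor MMTV-bla HeLa cells in charcoal/dextran-treated serum; compounds tested up to 92 uM. After 18 h at 37 C, CCF4 dye reported reporter induction.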

[5] = biological target: Peroxisome proliferator-activated receptor gamma (Homo sapiens) (UniProt P37231); experiment: qHTS assay for small molecule antagonists of peroxisome proliferator-activated receptor gamma signaling (AID 588537; active = well fitted inhibition curve with a large enough effect in the signal ratio, with a control signal flat, not every such curve was filed as active; the % refers to the signal ratio;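 also: reporter cells co-stimulated with 50 nM rosiglitazone agonist during compound treatment; % of control where 0% means no effect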); settings: HEK293 PPARg-UAS-bla, beta-lactamase ratio, antagonist mode; series mostly up to 76.8 µM
How it was run: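 Antagonist-mode β-lactamase reporter screen run as a titration series. HEK293 PPARγ-UAS-bla cells are stimulated with rosiglitazone (50 nM final) for 16 h, then CCF4 is read at 460/530 nm. Data are scaled between DMSO and rosiglitazone and fitted to the Hill equation.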

[6] = biological target: Thyroid hormone receptor beta (Homo sapiens) (UniProt P10828); experiment: qHTS assay for small molecule antagonists of thyroid hormone receptor beta signaling (AID 588547; active = well fitted inhibition curve with a large enough effect in the signal ratio, with a control signal flat, not every such curve was filed as active; the % refers to the signal ratio;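 also: cells stimulated with 0.4 nM T3 agonist during compound exposure; % is scaled to controls: 0 for no effect and ±100 for the full control effect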); settings: TR-UAS-bla HEK293, beta-lactamase ratio, antagonist mode, 18 h
How it was run: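 Inhibition of T3-driven (0.4nM final) beta-lactamase reporter activity was measured over 0.59 nM to 92 uM compound after 18 h at 37 C. The cells were GripTite HEK293 TR-UAS-bla in charcoal/dextran-stripped serum, with CCF4 ratio read-out and IC50 from Hill fits.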

[7] = biological target: Glucocorticoid receptor (Homo sapiens) (UniProt P04150); experiment: qHTS assay for small molecule antagonists of glucocorticoid receptor signaling (AID 588533; active = well fitted inhibition curve with a large enough effect in the signal ratio, with a control signal flat, not every such curve was filed as active; the % refers to the signal ratio;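 also: cells stimulated with 2 nM dexamethasone as agonist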; also: potency is read from the fitted curve at half-maximal effect); settings: HeLa MMTV-bla, GRE beta-lactamase ratio, antagonist mode, 18 h; series mostly up to 76.8 µM
How it was run: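 Antagonist-mode qHTS: compound titrations added to GRE-bla HeLa cells, then dexamethasone 2 nM final; 18 h, 37 C. CCF4 FRET fluorescence normalized to dexamethasone and DMSO; IC50 from Hill fit.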

[8] = qHTS assay for small molecule antagonists of peroxisome proliferator-activated receptor delta signaling (AID 588535; active = well fitted inhibition curve with a large enough effect in the signal ratio, with a control signal flat, not every such curve was filed as active; the % refers to the signal ratio;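 as to max response: cells co-treated with a PPAR-delta agonist as stimulator during compound exposure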); settings: HEK293T PPARd-UAS-bla, beta-lactamase FRET ratio, 18 h; 460 nm channel
How it was run: (§1)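 Titrations were run on PPAR-delta-UAS-bla HEK293T cells in charcoal/dextran-stripped serum, incubated 18 h at 37 C. CCF4 fluorescence (460/530 nm) after 2 h RT; Hill equation yields IC50 and maximal response.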

[9] = biological target: Peroxisome proliferator-activated receptor delta (Homo sapiens) (UniProt Q03181); experiment: as above; settings: HEK293T PPARd-UAS-bla, beta-lactamase FRET ratio, 18 h; series mostly up to 76.7 µM
How it was run: as §1

[10] = qHTS assay for small molecule agonists of the antioxidant response element (ARE) signaling pathway (AID 651741; active = well fitted activation curve with a large enough effect in the signal ratio; the % refers to the signal ratio; also: potency is read from the fitted curve at half-maximal effect; as to activation: % of control where 0% means no effect); settings: HepG2 ARE-bla reporter, beta-lactamase FRET ratio, 16 h; series mostly up to 96 µM
How it was run: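 Beta-lactamase reporter under ARE control in HepG2 cells, 2,000 per well, was induced by 16 h compound treatment at 37 C. Read-out was fluorescence from LiveBLAzer B/G FRET substrate after 2 h at room temperature.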

[11] = qHTS assay for small molecule activators of the human pregnane X receptor (PXR) signaling pathway (AID 720659; call rule not given here; also: 0% is about no effect); settings: DPX-2 HepG2 CYP3A4-luciferase, 24 h; series mostly up to 92.3 µM

Glucocorticoid receptor (Homo sapiens), sequence (P04150 whole entry, looked up): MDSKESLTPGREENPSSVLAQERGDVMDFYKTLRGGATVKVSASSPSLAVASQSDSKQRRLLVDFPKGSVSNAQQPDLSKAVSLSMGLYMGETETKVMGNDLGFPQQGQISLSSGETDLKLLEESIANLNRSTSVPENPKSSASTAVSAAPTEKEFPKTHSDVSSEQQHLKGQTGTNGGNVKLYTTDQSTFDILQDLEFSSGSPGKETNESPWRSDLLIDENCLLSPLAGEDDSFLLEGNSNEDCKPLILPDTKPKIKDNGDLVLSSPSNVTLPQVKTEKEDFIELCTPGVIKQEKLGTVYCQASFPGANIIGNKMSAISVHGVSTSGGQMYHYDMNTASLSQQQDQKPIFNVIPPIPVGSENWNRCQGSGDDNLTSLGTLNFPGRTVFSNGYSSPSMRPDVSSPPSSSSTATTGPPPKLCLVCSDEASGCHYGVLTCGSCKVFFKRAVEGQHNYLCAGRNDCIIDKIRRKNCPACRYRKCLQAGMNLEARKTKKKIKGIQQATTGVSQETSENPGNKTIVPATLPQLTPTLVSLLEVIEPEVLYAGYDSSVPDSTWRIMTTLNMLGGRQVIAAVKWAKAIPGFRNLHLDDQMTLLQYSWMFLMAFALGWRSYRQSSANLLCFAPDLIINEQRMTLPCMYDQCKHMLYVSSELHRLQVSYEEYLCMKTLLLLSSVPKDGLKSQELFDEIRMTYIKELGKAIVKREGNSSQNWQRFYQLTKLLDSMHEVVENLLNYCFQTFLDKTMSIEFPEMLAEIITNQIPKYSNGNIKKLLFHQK
Androgen receptor (Homo sapiens), sequence (P10275 whole entry, looked up): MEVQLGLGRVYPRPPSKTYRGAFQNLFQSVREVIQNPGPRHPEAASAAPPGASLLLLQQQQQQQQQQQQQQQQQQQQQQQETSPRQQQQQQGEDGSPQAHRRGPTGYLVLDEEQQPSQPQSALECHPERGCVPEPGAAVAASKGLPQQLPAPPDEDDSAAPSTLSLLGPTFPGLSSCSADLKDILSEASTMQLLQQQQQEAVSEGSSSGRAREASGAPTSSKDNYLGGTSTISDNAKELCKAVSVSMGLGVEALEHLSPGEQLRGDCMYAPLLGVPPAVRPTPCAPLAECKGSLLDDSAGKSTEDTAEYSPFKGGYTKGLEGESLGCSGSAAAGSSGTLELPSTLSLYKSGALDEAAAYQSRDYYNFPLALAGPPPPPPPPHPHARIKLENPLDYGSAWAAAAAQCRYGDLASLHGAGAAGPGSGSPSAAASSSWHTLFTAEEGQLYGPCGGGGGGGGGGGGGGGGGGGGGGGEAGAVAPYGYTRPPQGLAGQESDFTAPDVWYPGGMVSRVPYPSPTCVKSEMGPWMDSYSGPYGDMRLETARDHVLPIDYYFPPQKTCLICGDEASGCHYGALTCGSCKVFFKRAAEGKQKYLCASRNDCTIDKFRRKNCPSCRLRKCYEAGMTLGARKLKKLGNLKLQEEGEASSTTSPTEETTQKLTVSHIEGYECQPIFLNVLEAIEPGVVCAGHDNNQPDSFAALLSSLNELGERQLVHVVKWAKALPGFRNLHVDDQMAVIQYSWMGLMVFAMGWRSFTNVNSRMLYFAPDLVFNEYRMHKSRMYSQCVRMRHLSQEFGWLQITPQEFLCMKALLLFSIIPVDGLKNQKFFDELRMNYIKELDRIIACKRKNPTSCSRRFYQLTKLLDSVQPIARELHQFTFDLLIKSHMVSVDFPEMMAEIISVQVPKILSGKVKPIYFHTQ
Peroxisome proliferator-activated receptor gamma (Homo sapiens), sequence (P37231 whole entry, looked up): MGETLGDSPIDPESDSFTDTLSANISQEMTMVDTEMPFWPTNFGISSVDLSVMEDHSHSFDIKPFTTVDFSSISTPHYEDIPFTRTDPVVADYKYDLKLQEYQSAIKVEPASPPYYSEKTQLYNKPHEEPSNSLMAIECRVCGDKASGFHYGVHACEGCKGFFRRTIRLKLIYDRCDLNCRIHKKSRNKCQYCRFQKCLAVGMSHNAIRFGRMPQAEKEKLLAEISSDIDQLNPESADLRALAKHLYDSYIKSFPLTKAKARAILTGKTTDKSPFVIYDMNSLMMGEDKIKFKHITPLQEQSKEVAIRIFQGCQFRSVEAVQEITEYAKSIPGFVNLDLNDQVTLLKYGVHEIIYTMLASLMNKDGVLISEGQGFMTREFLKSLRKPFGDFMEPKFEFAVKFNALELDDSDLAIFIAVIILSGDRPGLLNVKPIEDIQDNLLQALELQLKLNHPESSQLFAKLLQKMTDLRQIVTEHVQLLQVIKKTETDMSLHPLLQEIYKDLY
Peroxisome proliferator-activated receptor delta (Homo sapiens), sequence (Q03181 whole entry, looked up): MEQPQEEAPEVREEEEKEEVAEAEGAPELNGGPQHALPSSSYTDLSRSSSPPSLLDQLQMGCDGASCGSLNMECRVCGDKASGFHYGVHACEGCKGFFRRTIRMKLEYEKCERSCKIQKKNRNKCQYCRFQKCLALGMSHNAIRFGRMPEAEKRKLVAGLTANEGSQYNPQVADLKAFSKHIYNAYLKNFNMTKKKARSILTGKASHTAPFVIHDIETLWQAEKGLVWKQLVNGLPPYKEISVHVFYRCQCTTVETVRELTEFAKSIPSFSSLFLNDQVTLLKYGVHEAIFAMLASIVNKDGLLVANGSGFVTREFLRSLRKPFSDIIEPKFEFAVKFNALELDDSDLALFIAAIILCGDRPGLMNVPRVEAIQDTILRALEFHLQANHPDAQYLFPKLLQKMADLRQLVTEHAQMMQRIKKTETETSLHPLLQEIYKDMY
Bile acid receptor (Homo sapiens), sequence (Q96RI1 whole entry, looked up): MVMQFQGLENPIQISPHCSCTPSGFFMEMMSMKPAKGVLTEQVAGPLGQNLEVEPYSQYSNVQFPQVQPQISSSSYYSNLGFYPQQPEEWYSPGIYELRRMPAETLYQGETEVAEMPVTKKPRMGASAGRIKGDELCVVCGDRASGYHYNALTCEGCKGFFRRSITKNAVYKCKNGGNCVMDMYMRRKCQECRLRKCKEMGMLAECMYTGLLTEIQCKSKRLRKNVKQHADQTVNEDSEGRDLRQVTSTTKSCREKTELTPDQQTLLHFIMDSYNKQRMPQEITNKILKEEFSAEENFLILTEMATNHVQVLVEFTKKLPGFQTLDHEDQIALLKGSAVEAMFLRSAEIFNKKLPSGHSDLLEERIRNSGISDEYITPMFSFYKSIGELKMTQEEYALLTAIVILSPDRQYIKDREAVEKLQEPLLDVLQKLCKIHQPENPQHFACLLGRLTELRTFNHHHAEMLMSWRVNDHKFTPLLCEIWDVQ
Thyroid hormone receptor beta (Homo sapiens), sequence (P10828 whole entry, looked up): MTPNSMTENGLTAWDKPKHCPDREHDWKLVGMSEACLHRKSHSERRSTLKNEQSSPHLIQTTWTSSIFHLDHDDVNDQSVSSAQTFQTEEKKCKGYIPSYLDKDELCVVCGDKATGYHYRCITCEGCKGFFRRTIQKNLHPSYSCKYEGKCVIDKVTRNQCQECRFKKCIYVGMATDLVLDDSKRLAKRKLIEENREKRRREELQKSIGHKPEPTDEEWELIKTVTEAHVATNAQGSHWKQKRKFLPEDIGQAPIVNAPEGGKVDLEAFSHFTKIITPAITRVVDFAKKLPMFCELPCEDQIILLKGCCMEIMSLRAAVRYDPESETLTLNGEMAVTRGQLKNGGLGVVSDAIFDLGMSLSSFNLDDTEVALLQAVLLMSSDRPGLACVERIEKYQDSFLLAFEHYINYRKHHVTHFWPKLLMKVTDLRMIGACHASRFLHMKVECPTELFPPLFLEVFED

## O=C(Nc1ccccc1)Nc1ccnc(Cl)c1
[1]
  activation: 10.1% (inactive)
[2]
  Potency: inactive
[3]
  activation: -3.44% (inactive)
[4]
  activation: -0.972% (inactive)
[5]
  Potency: inactive
[6]
  activity change % (negative = inhibition): 16% (inactive)

## CCOP(N)(=O)Oc1ccc(SC)c(C)c1 (stereo not given)
[1]
  activation: -2.98% (inactive)
[2]
  Potency: inactive
[3]
  activation: 3.26% (inactive)
[4]
  activation: -9.53% (inactive)
[7]
  Potency: inactive
[8]
  max response: 41.4%
[9]
  Potency: inactive
[5]
  Potency: inactive
[6]
  activity change % (negative = inhibition): -15.7% (inactive)
[10]
  Potency: inactive

## COP(=S)(OC)Oc1c(Cl)cc(C)cc1Cl
[4]
  activation: 2.7% (inactive)
[8]
  max response: -4.3%
[9]
  Potency: inactive
[5]
  Potency: inactive

## CCOc1nc(F)cc2nc(S(=O)(=O)Nc3c(Cl)cccc3Cl)nn12
[2]
  Potency: inactive
[3]
  activation: -0.748% (inactive)
[4]
  activation: 0.859% (inactive)
[8]
  max response: 23.2%
[9]
  Potency: inactive
[5]
  Potency: inactive
[6]
  activity change % (negative = inhibition): -10.3% (inactive)
[11]
  outcome: inactive

## CCc1cc(C)cc(CC)c1-c1c(OC(=O)C(C)(C)C)n2n(c1=O)CCOCC2
[2]
  Potency: inactive
[3]
  activation: 2.69% (inactive)
[8]
  max response: 34.5%
[9]
  Potency: inactive
[5]
  Potency: inactive
[6]
  activity change % (negative = inhibition): -5.07% (inactive)
[10]
  Potency: inactive

## O=C(NC(=O)c1c(F)cccc1F)Nc1cc(Cl)c(OC(F)(F)C(F)F)c(Cl)c1
[1]
  activation: 7.72% (inactive)
[5]
  Potency: inactive
[6]
  activity change % (negative = inhibition): -14.9% (inactive)

## CO/N=C(/C(=O)OC)c1ccccc1COc1ccccc1C
[3]
  activation: -0.265% (inactive)
[6]
  activity change % (negative = inhibition): -29.5% (inactive)
[10]
  Potency: 12.2 µM (active)
[11]
  outcome: inactive

## O=C(Nc1ccccc1)Nc1cnns1
[2]
  Potency: inactive
[3]
  activation: -0.107% (inactive)
[7]
  Potency: inactive
[8]
  max response: -10.7%
[9]
  Potency: inactive
[6]
  activity change % (negative = inhibition): 24.1% (inactive)

## Clc1ccc(C2(Cn3cncn3)CC(Br)CO2)c(Cl)c1 (stereo not given)
[2]
  Potency: inactive
[7]
  Potency: inactive
[8]
  max response: 30.9%
[9]
  Potency: inactive
[6]
  activity change % (negative = inhibition): -0.525% (inactive)

## CCC(C)(C)c1ccc(O)c(C(C)(C)CC)c1
[2]
  Potency: inactive
[8]
  max response: -2.29%
[9]
  Potency: inactive
[10]
  Potency: 61.1 µM (active)

## CC(C)(C)C(O)/C(=C\c1ccc(Cl)cc1Cl)n1cncn1 (stereo not given)
[3]
  activation: 1.69% (inactive)
[7]
  Potency: 35.5 µM (active)
[6]
  activity change % (negative = inhibition): -35.6% (inactive)
